EPAC1 agonist: Validation qHTS for agonist of cAMP-regulated guanine nucleotide exchange factor 3 (EPAC1); Rap guanine nucleotide exchange factor 3 (Homo sapiens), O95398; EPAC1 Rap1b BODIPY-GDP exchange, fluorescence; Potency, µM, actives largely listed as activators; hit rate 1% among 16,000; AID 1645883, 2021; also: nearly all actives have a fitted effect of over 70% in size
EPAC2 antag: Validation qHTS for antagonist of cAMP-regulated guanine nucleotide exchange factor 4 (EPAC2); Rap guanine nucleotide exchange factor 4 (Homo sapiens), Q8WZA2; EPAC2 Rap1B BODIPY-GDP exchange, fluorescence; Potency, µM (doses to about 112 µM), actives largely listed as inhibitors; hit rate 1.7% among 16,000; AID 1645886, 2021; also: nearly all actives have a fitted effect of over 40% in size
Target sequence (Q8WZA2 whole entry, looked up): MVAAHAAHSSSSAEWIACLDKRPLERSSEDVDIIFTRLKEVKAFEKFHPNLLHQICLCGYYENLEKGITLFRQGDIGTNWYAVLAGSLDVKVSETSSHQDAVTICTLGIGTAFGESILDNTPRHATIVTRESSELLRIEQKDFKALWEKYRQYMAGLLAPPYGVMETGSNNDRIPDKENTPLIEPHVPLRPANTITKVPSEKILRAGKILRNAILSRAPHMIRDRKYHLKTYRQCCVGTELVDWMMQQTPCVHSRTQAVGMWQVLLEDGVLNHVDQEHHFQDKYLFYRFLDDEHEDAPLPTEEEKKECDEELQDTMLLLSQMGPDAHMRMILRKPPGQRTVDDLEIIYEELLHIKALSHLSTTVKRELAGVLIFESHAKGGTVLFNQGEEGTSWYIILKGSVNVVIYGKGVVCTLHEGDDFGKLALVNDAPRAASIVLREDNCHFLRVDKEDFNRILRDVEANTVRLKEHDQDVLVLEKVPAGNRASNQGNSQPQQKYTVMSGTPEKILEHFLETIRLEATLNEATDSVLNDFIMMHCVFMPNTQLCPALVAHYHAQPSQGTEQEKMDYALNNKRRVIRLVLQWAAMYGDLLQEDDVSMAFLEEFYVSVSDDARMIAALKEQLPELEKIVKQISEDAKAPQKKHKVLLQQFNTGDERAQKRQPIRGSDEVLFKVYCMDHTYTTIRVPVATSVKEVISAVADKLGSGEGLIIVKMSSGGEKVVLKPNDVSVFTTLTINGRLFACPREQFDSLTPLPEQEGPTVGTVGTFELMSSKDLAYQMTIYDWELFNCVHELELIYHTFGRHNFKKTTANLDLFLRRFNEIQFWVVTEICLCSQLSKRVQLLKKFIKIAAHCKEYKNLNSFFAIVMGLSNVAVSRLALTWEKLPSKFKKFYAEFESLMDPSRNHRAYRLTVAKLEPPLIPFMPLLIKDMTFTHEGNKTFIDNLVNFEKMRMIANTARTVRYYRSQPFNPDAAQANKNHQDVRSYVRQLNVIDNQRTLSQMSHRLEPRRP
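Fluorescent exchange read-out: 100 nM EPAC2 with 250 nM RAP1B–BODIPY-GDP and 50 uM GDP; BODIPY-GDP release lowers fluorescence. Read at 480/540 nm every 5 min for 30 min at room temperature; normalized to 6.5 mM cAMP.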
Of the large screens only hits and unclear results are named; the others gave an inactive call; ! = repeats disagree. Compounds with a hit are over-represented: about 2.9% of the library has one in this group of screens. Calls follow the shape of the dose curve; as a rule, active = well fitted curve in the direction sought with a large enough effect; inconclusive = small, poorly fitted or top-dose-only effect, or another doubt; inactive = no such curve, though single readings can be large; an effect the other way counts as inactive or inconclusive.

CCCCCCCCCCCCCCCC(=O)O[C@@H]1CC(C)=C(/C=C/C(C)=C/C=C/C(C)=C/C=C/C=C(C)/C=C/C=C(C)/C=C/C2=C(C)C[C@@H](OC(=O)CCCCCCCCCCCCCCC)CC2(C)C)C(C)(C)C1	none
NC(=O)OC[C@@H]1[C@H](NC(=O)/C(=N\OCC(=O)O)c2csc(N)n2)C(=O)N1S(=O)(=O)O	none
C=C1CC[C@H](O)CC1=C/C=C1\CCC[C@]2(C)[C@@H]([C@H](C)CCCC(C)(C)O)CC[C@@H]12	none
COC(=O)C1=C(C)NC(C)=C(C(=O)OC)C1c1ccccc1[N+](=O)[O-]	EPAC2 antag inconclusive
CC(C)=CCC/C(C)=C/CC/C(C)=C/CC/C(C)=C/CC/C(C)=C/CC/C(C)=C/CC/C(C)=C/CC/C(C)=C/CC/C(C)=C/CO	none
O=C(c1ccco1)N1CCC2(CC1)CN(c1ccc(-c3ccccc3)cc1)C2	EPAC1 agonist inconclusive
O=C(O)c1ccccc1Nc1ccccc1	none
CCC(C)(C)C(=O)OC1CC(C)C=C2C=CC(C)C(CCC3CC(O)CC(=O)O3)C21 (centres undefined)	none
CC(/C=C/c1cccc(Oc2ccc(F)cc2)c1)N(O)C(N)=O (centres undefined)	EPAC2 antag 79µM
C=Cc1c(C)c2cc3nc(cc4[nH]c(cc5nc(cc1[nH]2)C(C)=C5CCC(=O)OC)c(CCC(=O)O)c4C)[C@@]1(C)C3=CC=C(C(=O)OC)[C@H]1C(=O)OC	none
CC(C)c1c(C(=O)NCC(C)(C)N2CCOCC2)cnn1-c1nccc(-c2cccs2)n1	none
CN(C)c1ccc(/C=C/c2ccnc3c(Cl)cccc23)cc1	EPAC1 agonist 112µM
COc1ccc(CN2CCCC(n3cc(C(=O)NC4CCCC4)nn3)C2)c2ccccc12 (centres undefined)	EPAC2 antag inconclusive
CC1(C)C2CC[C@]3(C)[C@H](C(=O)C=C4[C@@H]5C[C@@](C)(C(=O)O)CC[C@]5(C)CC[C@]43C)[C@@]2(C)CC[C@@H]1O[C@H]1O[C@H](C(=O)O)[C@@H](O)[C@H](O)[C@H]1O[C@@H]1O[C@H](C(=O)O)[C@@H](O)[C@H](O)[C@H]1O (some centres undefined)	EPAC2 antag inconclusive
COCc1ccc(C(=O)N2CCOc3ccc(CN4CCN(c5ccc(F)cc5)CC4)cc3C2)o1	none
Nc1ccc(O)c(C(=O)O)c1	EPAC1 agonist inconclusive
CO[C@H]1C[C@H](O[C@H]2[C@H](C)[C@@H](O[C@@H]3O[C@H](C)C[C@H](N(C)C)[C@H]3OC(C)=O)[C@@H](C)C[C@]3(CO3)C(=O)[C@H](C)[C@@H](OC(C)=O)[C@@H](C)[C@@H](C)OC(=O)[C@@H]2C)O[C@@H](C)[C@@H]1OC(C)=O	none
COc1cccc(-c2cncnc2NCc2ccc(OC)cc2OC)c1	EPAC2 antag 45µM
Cc1cccc(C)c1N(CCCc1cccnc1)C(=O)C(C)N (centres undefined)	none
CSc1nc(C(=O)N2CCc3c(cnc(C)c3CNC(=O)c3ccc4c(c3)OCO4)C2)cs1	none
COc1cccc(Nc2ncc3nc(-c4ccc(Cl)cc4)c(=O)n(CCC#N)c3n2)c1	EPAC2 antag inconclusive
C[C@@H](/C=C\c1cccc(Oc2ccc(F)cc2)c1)N(O)C(N)=O	EPAC2 antag 25µM
CC(O)[C@H]1CC[C@H]2[C@@H]3CC[C@@H]4C[C@@H](O)CC[C@]4(C)[C@H]3CC[C@]12C (some centres undefined)	none
COc1ccc(-c2ccnc(-n3ncc(C(=O)NCc4cccnc4)c3C3CC3)n2)cc1F	none
Cc1ccccc1-c1ccc2ncnc(N(C)Cc3ccco3)c2c1	EPAC1 agonist 100µM, EPAC2 antag 20µM
Cc1c(C)c2c(c(C)c1OC(=O)CCC(=O)OCCO)CC[C@@](C)(CCC[C@H](C)CCC[C@H](C)CCCC(C)C)O2	none
COc1cccc2c1C(=O)c1c(O)c3c(c(O)c1C2=O)C[C@@](O)(C(C)=O)C[C@@H]3O[C@H]1C[C@H](N)[C@H](O)[C@H](C)O1	EPAC1 agonist 112µM!
COc1cccc2c1C(=O)c1c(O)c3c(c(O)c1C2=O)C[C@@](O)(C(=O)CO)C[C@@H]3O[C@H]1C[C@H](N)[C@H](O[C@@H]2CCCCO2)[C@H](C)O1	none
CN(Cc1ccco1)c1ncnc2ccc(-c3ccoc3)cc12	EPAC2 antag 45µM
COC(=O)c1c(Cl)c(Cl)c(C(=O)OC)c(Cl)c1Cl	EPAC1 agonist inconclusive
COc1ccccc1CNc1ccnc(-c2ccc3c(c2)OCO3)n1	EPAC1 agonist 100µM, EPAC2 antag inconclusive
CNc1nc(-c2ccc3c(c2)OCO3)nc2ccccc12	none
C=C1CC[C@H](O)CC1=C/C=C1\CCC[C@]2(C)[C@@H]([C@H](C)CC[C@@H](O)C(C)(C)O)CC[C@@H]12	none
C[C@H]1C=C2C=C[C@H](C)[C@H](CC[C@@H]3C[C@@H](O)CC(=O)O3)[C@H]2[C@@H](OC(=O)[C@@H](C)CCO)C1	EPAC2 antag 56.2µM
Cc1ccc(O)c(N=Nc2ccccc2)n1	EPAC2 antag 56µM!
Cc1ncc(Cc2ccccc2)c(C2CCN(S(=O)(=O)C[C@]34CC[C@H](CC3=O)C4(C)C)CC2)n1	EPAC2 antag inconclusive
O=C(CN1CCN(Cc2ccc3c(c2)OCO3)CC1)N1c2ccccc2Sc2ccccc21	none
Cc1cccc2cc(CNCCCN3CCCC3=O)c(N3CCN4CCCC4C3)nc12 (centres undefined)	none
Cc1cc2c(c(-c3nc4ccccc4s3)c1)OC(CNC(=O)CCc1cccnc1)C2 (centres undefined)	EPAC2 antag inconclusive
CC(=O)Oc1ccc2c(c1C(C)C)CCC1C(C)(C)CCC[C@@]21C (some centres undefined)	EPAC1 agonist 100µM
Cc1oc(-c2ccccc2NC(=O)C2CCC2)nc1CNC(=O)c1c(F)ccc(F)c1F	none
Cc1noc(C)c1CC(=O)NCC1Cc2cc(-c3cccc(OC(F)(F)F)c3)ccc2O1 (centres undefined)	EPAC2 antag inconclusive
CC1(C)[C@@H](OC(=O)CCC(=O)O)CC[C@]2(C)[C@H]3C(=O)C=C4[C@@H]5C[C@@](C)(C(=O)O)CC[C@]5(C)CC[C@@]4(C)[C@]3(C)CC[C@@H]12	EPAC2 antag 3.98µM
N[C@@H](Cc1ccc(O)c(O)c1)C(=O)O	none
COC(=O)c1c(C)c2c(c(C)c1O)OC(=O)c1c(C)c(Cl)c(O)c(Cl)c1O2	EPAC2 antag 2.5µM
CO[C@H]1[C@H](NC(=O)c2ccco2)c2ccccc2C12CCN(Cc1cc(Cl)ccc1O)CC2	none
CCCCCCCC/C=C\CCCCCCCC(=O)N[C@@H](CO)Cc1ccc(O)cc1	EPAC2 antag 20µM
CCOC(=O)C1=C(C)NC(=S)NC1c1cccc(O)c1 (centres undefined)	none
C#CCN1C(C)=C(C(=O)OC)C(c2cccc([N+](=O)[O-])c2)C(C(=O)OCC)=C1C (centres undefined)	EPAC2 antag 44.7µM
OCCN(CCO)c1ccc(/C=C/c2ccnc3ccccc23)cc1	none
CC[N+](CC)(CC)c1ccc(/C=C/c2ccnc3ccccc23)cc1	EPAC2 antag inconclusive
COc1ccc(CNc2ccnc(-c3cccc(C#N)c3)n2)c(OC)c1	EPAC1 agonist 112µM
CC[C@H](C)[C@H]1O[C@]2(CC[C@@H]1C)C[C@@H]1C[C@@H](C/C=C(\C)[C@@H](O[C@H]3C[C@H](OC)[C@@H](O[C@H]4C[C@H](OC)[C@@H](O)[C@H](C)O4)[C@H](C)O3)[C@@H](C)/C=C/C=C3\CO[C@@H]4[C@H](O)C(C)=C[C@@H](C(=O)O1)[C@]34O)O2	none

High-throughput results as filed in PubChem BioAssay.
